Here are results for six substances from ChEMBL document CHEMBL1201862, “PubChem BioAssay data set” (2004).

One may read the GI50 as the concentration giving 50% growth inhibition.

About 2,900 (6.6%) of roughly 44,000 sequences were called active. Cut-off read from the data, not from the text of the source: active = GI50 up to about 1.1 µM and inactive = higher. Not all results are given here. Measured potencies and affinities stand elsewhere.

In this assay the test system is MDA-MB-231.
In turn, “[Bis(aminomethyl)tetramethylenesilane]tetrachloropaltinum(IV), CHEMBL2146189” showed a GI50 of 21 µM.
As for “[Bis(aminomethyl)pentamethylenesilane]tetrachloropaltinum(IV), CHEMBL2146204”, the concentration for 50% growth inhibition (GI50) worked out at 19.6 µM.
As to CISPLATIN, CHEMBL11359, halving of growth (GI50) required 22.4 µM.
“[Bis(aminomethyl)tetramethylenesilane]dichloropaltinum(II), CHEMBL2146205” gave a 50% growth inhibitory concentration (GI50) of 48.6 µM.
The figure for “[Bis(aminomethyl)pentamethylenesilane]dichloropaltinum(II), CHEMBL2146202” is 2.01 µM; for “[Bis(aminomethyl)dimethylsilane]tetrachloroplatinum(IV), CHEMBL2146190” it is 60.1 µM.
